# Assay results published in PubChem BioAssay.
# Records with an inconclusive call do not appear. Calls of active or inactive are those of the source.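 How the source made its calls, unless noted: active means viability loss from added drug above about 55%, and viability with drug at most 40%, in both replicates (limit read from the data, passing the limit was not always enough); inconclusive means both conditions met in only one replicate; inactive means neither replicate meets both conditions.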
# How the values were obtained:
# [1] = HUVEC growth inhibition – cell-based, human, primary screen (AID 575;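 active means viability at or below 30% in both replicate assays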;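 further: 100% = median of untreated cell wells with 0.1% DMSO on each plate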); details: HUVEC proliferation, CellTiter-Glo luminescence, 72 h; at 10 µM; stronger effect = lower value
# [2] = reversal of MRP1-mediated doxorubicin resistance, pilot screen, H69AR cells, doxorubicin co-treatment (AID 601); details: CellTiter-Glo, 72 h, at 10 µM; for differential viability (reversal): stronger effect = higher value
# [3] = 384-well plate pilot, post-Golgi transport modulator project, inhibition of yeast transport mutant growth (AID 636; in the data active means inhibition above about 31%); details: absorbance 615 nm, about 18 h, stronger effect = higher value
# [4] = growth suppression of yeast trafficking mutant, preliminary HTS, modulators of trafficking downstream of Golgi apparatus project, 1536-format plate, OD 615 nm (AID 637; in the data active means inhibition above about 30%); details: yeast transport mutant growth, absorbance 615 nm, 18 h; stronger effect = higher value
# [5] = growth inhibitors of H69AR lung tumor, primary screen, human, duplicate replicates (AID 580;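 active means viability at or under a set limit in both replicates, limit being median viability minus 3 SD, cut at about 48% in these data, passing the limit was not always enough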;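 further: 100% = mean luminescence of untreated wells and 0% = no signal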); details: H69AR lung tumor cells viability, ATP luminescence, 72 h; at 10 µM; stronger effect = lower value
# [6] = OD615 S. cerevisiae growth inhibition, permissive medium, pilot counter-assay, permissive growth control for S. cerevisiae lifespan shortening project (AID 705;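 active means growth inhibition above 25% in both replicates, a cutoff set 3 SD above the mean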); details: OD615, 24 h, at 10 µM, stronger effect = higher value
# [7] = Restrictive medium S. cerevisiae growth inhibition, OD615, pilot screen of yeast lifespan reduction project, restrictive growth control (AID 706;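 active means growth inhibition above a set limit, 3 SD over mean compound inhibition, in both replicates, cut at about 43% in these data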;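 further: modified DeaD lifespan yeast strain shifted to restrictive glucose medium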); details: OD615, 48 h, at 10 µM, stronger effect = higher value
# [8] = viability gain of MRP-1-high H69AR cells under doxorubicin, pilot screen, MRP-1 activator project, CellTiter-Glo, duplicate (AID 807;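 active means viability increase at or above a cutoff of the median across tested compounds plus 3 SD, cut at about 8.5% in these data, passing the limit was not always enough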;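 further: compound pretreatment 18-22 h then 72 h combined with doxorubicin; 0% = doxorubicin alone and 100% = vehicle without doxorubicin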); details: H69AR viability with doxorubicin, CellTiter-Glo luminescence; at 10 µM; stronger effect = higher value
# [9] = growth suppression of beta-catenin knockout HCT116, pilot screen, human colon tumor cells (AID 823;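 active means cell viability at or below a set limit in both duplicate runs, the limit being the all-compound median minus 4 SD, cut at about 23% in these data, passing the limit was not always enough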;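 further: 0% = wells killed by 20 µM Hyamine and 100% = untreated DMSO cell wells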); details: CellTiter-Glo, 60 h, at 10 µM, stronger effect = lower value
# [10] = growth suppression of PTEN-deleted HCT116, pilot screen, cell-based, HCT116 clonal line, CellTiter-Glo (AID 824;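 active means viability at or below 27.92% in each of two runs, the all-compound median minus 4 SD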;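 further: 0% = 20 µM Hyamine control and 100% = vehicle cell control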); details: 60 h, at 10 µM, stronger effect = lower value
# [11] = inhibitors of the yeast RAM network, pilot screen, dse1pr::URA3 reporter, 5-FOA selection (AID 869;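 active means inhibition over a set limit, the all-compound mean plus 3 SD, in both replicate runs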;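 further: 0% = DMSO wells with no growth and 100% = 10 µM 1-NA-PP1 with full growth; RAM network block rescues cells from 5-FOA so hits raise OD615 growth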); details: S. cerevisiae dse1pr::URA3 5-FOA growth, OD615, 2 d; at 10 µM; stronger effect = higher value; strain carries analog-sensitive mutant Cbk1 kinase
# [12] = H69AR cells + 2 uM doxorubicin, measured here: viability with 2 uM doxorubicin, stronger effect = lower value
# [13] = H69AR cells, compound alone cytotoxicity
compound,measurement,setting,value
CC(C)Cn1c(N)c(C(=O)NCCN2CCOCC2)c2nc3ccccc3nc21,viability,[1],52.3% (inactive)
same,differential viability (reversal),[2]; H69AR cells + 2 uM doxorubicin,-23.6% (inactive)
same,viability,[2]; [12],79.3%
same,viability,[2]; [13],55.7%
same,inhibition,[3],-5.2% (inactive)
same,inhibition,[4],3.65% (inactive)
CN(C)c1ccc(/C=C/C(O)=C2/C(=O)N(C)C3(C)CC2c2ccccc2O3)cc1 (stereo not given),viability,[1],55.4% (inactive)
same,differential viability (reversal),[2]; H69AR cells + 2 uM doxorubicin,-7.07% (inactive)
same,viability,[2]; [12],44.6%
same,viability,[2]; [13],37.5%
same,inhibition,[3],-2.47% (inactive)
same,inhibition,[4],-12.7% (inactive)
Nc1nc(Cl)nc2c1ncn2[C@@H]1O[C@H](CO)[C@@H](O)[C@H]1O,viability,[1],3.95% (active)
same,differential viability (reversal),[2]; H69AR cells + 2 uM doxorubicin,-24.3% (inactive)
same,viability,[2]; [12],74.6%
same,viability,[2]; [13],50.3%
same,inhibition,[3],-1.43% (inactive)
same,inhibition,[4],1% (inactive)
COc1ccc(Cn2c(C)nc3c(c2=O)c2nc4ccccc4nc2n3Cc2ccco2)cc1,viability,[1],62% (inactive)
same,differential viability (reversal),[2]; H69AR cells + 2 uM doxorubicin,3.86% (inactive)
same,viability,[2]; [12],30.8%
same,viability,[2]; [13],34.6%
same,inhibition,[3],-1.71% (inactive)
same,inhibition,[4],5.56% (inactive)
COc1ccc(CCN2CCC(Nc3nc4ccccc4n3Cc3ccc(F)cc3)CC2)cc1,viability,[1],1.47% (active)
same,differential viability (reversal),[2]; H69AR cells + 2 uM doxorubicin,0.16% (inactive)
same,viability,[2]; [12],0.36%
same,viability,[2]; [13],0.52%
CC(C)(C)C1CCc2onc(C(=O)Nc3cnn(Cc4ccc(F)cc4)c3)c2C1 (stereo not given),viability,[5],32.9% (active)
same,differential viability (reversal),[2]; H69AR cells + 2 uM doxorubicin,-17.6% (inactive)
same,viability,[2]; [12],50.6%
same,viability,[2]; [13],32.9%
same,inhibition,[3],0% (inactive)
same,inhibition,[4],3.02% (inactive)
Cc1cc(C)c(C(=O)CSc2nnc(-c3ccccc3Br)o2)cc1C,viability,[5],73.1% (inactive)
same,differential viability (reversal),[2]; H69AR cells + 2 uM doxorubicin,-2.75% (inactive)
same,viability,[2]; [12],75.8%
same,viability,[2]; [13],73.1%
same,inhibition,[3],-3.87% (inactive)
same,inhibition,[4],3.49% (inactive)
COc1cccc2c1C(=O)c1c(O)c3c(c(O)c1C2=O)C[C@@](O)(C(C)=O)C[C@@H]3O[C@H]1C[C@H](N)[C@H](O)[C@H](C)O1,viability,[1],5.46% (active)
same,inhibition,[3],-2.73% (inactive)
same,inhibition,[4],-0.17% (inactive)
CCOC(=O)C1=C(Cn2cnc3ccccc32)NC(=O)NC1c1cc(C)ccc1C (stereo not given),viability,[1],93.7% (inactive)
same,differential viability (reversal),[2]; H69AR cells + 2 uM doxorubicin,-17.6% (inactive)
same,viability,[2]; [12],60.1%
same,viability,[2]; [13],42.5%
same,inhibition,[3],-1.71% (inactive)
same,inhibition,[4],1.43% (inactive)
CCOC(=O)c1cc2sccc2n1CC(=O)Nc1ccc2c(c1)OCCO2,viability,[1],87.4% (inactive)
same,differential viability (reversal),[2]; H69AR cells + 2 uM doxorubicin,7.47% (inactive)
same,viability,[2]; [12],65.2%
same,viability,[2]; [13],72.6%
same,inhibition,[3],-6.1% (inactive)
same,inhibition,[4],0.95% (inactive)
CC(C)(C)n1nnnc1CN(Cc1ccco1)Cc1cc2cc3c(cc2[nH]c1=O)OCO3,viability,[1],78% (inactive)
same,differential viability (reversal),[2]; H69AR cells + 2 uM doxorubicin,-8.75% (inactive)
same,viability,[2]; [12],68%
same,viability,[2]; [13],59.3%
same,inhibition,[3],-8% (inactive)
same,inhibition,[4],0.16% (inactive)
COc1cc(-n2nc(C)c3c2OC(N)=C(C#N)C3c2ccccc2)c(Cl)c(Br)c1O (stereo not given),viability,[1],50% (inactive)
same,differential viability (reversal),[2]; H69AR cells + 2 uM doxorubicin,1.54% (inactive)
same,viability,[2]; [12],68%
same,viability,[2]; [13],69.5%
same,inhibition,[3],-6.4% (inactive)
same,inhibition,[4],-4.6% (inactive)
Cc1cc2oc(=O)cc(CN3CCCCC3)c2cc1C(C)C,viability,[1],52.5% (inactive)
same,differential viability (reversal),[2]; H69AR cells + 2 uM doxorubicin,0.87% (inactive)
same,viability,[2]; [12],51.2%
same,viability,[2]; [13],52.1%
same,inhibition,[3],-1.82% (inactive)
same,inhibition,[4],-2.06% (inactive)
c1ccc(-n2ncc3c(NCc4cccs4)ncnc32)cc1,viability,[1],79% (inactive)
same,differential viability (reversal),[2]; H69AR cells + 2 uM doxorubicin,-10.5% (inactive)
same,viability,[2]; [12],52.3%
same,viability,[2]; [13],41.8%
same,inhibition,[3],-7.73% (inactive)
same,inhibition,[4],2.22% (inactive)
CSc1ccc2c(c1)N(CCC1CCCCN1C)c1ccccc1S2 (stereo not given),viability,[1],2.44% (active)
same,differential viability (reversal),[2]; H69AR cells + 2 uM doxorubicin,0.67% (inactive)
same,viability,[2]; [12],1.26%
same,viability,[2]; [13],1.93%
COc1cccc2c1C(=O)c1c(O)c3c(c(O)c1C2=O)C[C@@](O)(C(=O)CO)C[C@@H]3O[C@H]1C[C@H](N)[C@H](O)[C@H](C)O1,viability,[1],22.1% (active)
same,differential viability (reversal),[2]; H69AR cells + 2 uM doxorubicin,-7.64% (inactive)
same,viability,[2]; [12],25.6%
same,viability,[2]; [13],18%
same,inhibition,[3],0.26% (inactive)
same,inhibition,[4],3% (inactive)
NC(=O)SCC(=O)Nc1cccc(Cl)c1,viability,[1],58.4% (inactive)
same,differential viability (reversal),[2]; H69AR cells + 2 uM doxorubicin,9.55% (inactive)
same,viability,[2]; [12],56.8%
same,viability,[2]; [13],66.4%
same,inhibition,[3],-5.19% (inactive)
same,inhibition,[4],2.06% (inactive)
CCCn1c(N2CCN(CC(=O)NCc3cccs3)CC2)nc2ccccc21,viability,[1],97.6% (inactive)
same,differential viability (reversal),[2]; H69AR cells + 2 uM doxorubicin,-0.505% (inactive)
same,viability,[2]; [12],60.4%
same,viability,[2]; [13],59.9%
same,inhibition,[3],-4.47% (inactive)
same,inhibition,[4],6.03% (inactive)
CC(NCCC(c1ccccc1)c1ccccc1)c1ccccc1 (stereo not given),viability,[1],2.03% (active)
same,differential viability (reversal),[2]; H69AR cells + 2 uM doxorubicin,-0.87% (inactive)
same,viability,[2]; [12],2.41%
same,viability,[2]; [13],1.54%
same,inhibition,[3],3.77% (inactive)
same,inhibition,[4],-5.67% (inactive)
CN1CCCN(C(c2ccccc2)c2ccc(Cl)cc2)CC1 (stereo not given),viability,[1],54.3% (inactive)
same,differential viability (reversal),[2]; H69AR cells + 2 uM doxorubicin,-24.5% (inactive)
same,viability,[2]; [12],69.4%
same,viability,[2]; [13],44.8%
OCCNc1ncnc2c1c(-c1ccccc1)c(-c1ccccc1)n2Cc1ccco1,viability,[5],72.4% (inactive)
same,differential viability (reversal),[2]; H69AR cells + 2 uM doxorubicin,23.7% (inactive)
same,viability,[2]; [12],48.8%
same,viability,[2]; [13],72.4%
same,inhibition,[3],-5.66% (inactive)
same,inhibition,[4],15.7% (inactive)
COCCCNC(=O)c1c(N)n(-c2cccc(S(N)(=O)=O)c2)c2nc3ccccc3nc12,viability,[5],67.2% (inactive)
O=S(=O)(Cc1ccc(Cl)cc1)Nc1ccc2c(c1)OCO2,viability,[5],104% (inactive)
CCOC(=O)C1CCCN(C(=O)CCCn2nc(C)n3c(cc4sccc43)c2=O)C1 (stereo not given),growth inhibition,[6],-4.78% (inactive)
same,growth inhibition,[7],-16.8% (inactive)
same,viability increase,[8],-1.97% (inactive)
same,viability,[9],102% (inactive)
same,viability,[10],94.3% (inactive)
same,inhibition,[11],1.37% (inactive)
